Reference: PubChem BioAssay (Tox21)
Activity calls are given as the source filed them. Calls come from the whole dose curve; as a rule, active = well fitted activation curve with a large enough effect in the repeat runs; inconclusive = weak or mixed curves; inactive = flat fitted curve, though single readings scatter.

Assay: A CellTox Green Cytotoxicity Assay to monitor cytotoxicity in HEK293 cells - 0 hour (AID 1224869); note: nearly all actives have a fitted effect of over 50% in size
Settings: CellTox Green fluorescence; series mostly up to 76.8 µM; cytotoxicity: at the top concentration
Text: National Center for Advancing Translational Sciences [NCATS]
NIH Chemical Genomics Center [NCGC]
U.S. Environmental Protection Agency [EPA]
National Institutes of Environmental Health Sciences [NIEHS]
National Toxicology Program [NTP]
Cell-based models are critical for drug discovery. Determining the natural cytotoxic effects resulting from test compounds is an essential research activity. A CellTox Green Cytotoxicity Assay to monitor cytotoxicity in real time of continues cell culture during 40 hours of the compound treatment was used to screen Tox21 10K library compounds in Hek293 cells. CellTox Green Cytotoxicity Assay is a nonlytic, homogeneous, biofluorescent method to measure cytotoxicity in cell culture after experimental manipulation. The assay system uses a proprietary asymmetric cyanine dye that is excluded from viable cells but preferentially stains the dead cell's DNA. […] Viable cells produce no appreciable increases in fluorescence. Therefore, the fluorescence signal produced by the binding interaction with dead cell DNA is proportional to cytotoxicity.
The mixture of Hek293 cell suspension and reagents were dispensed at 600cells/6 ul/well in 1536-well tissue culture treated black solid bottom plates using a Multidrop dispenser. After the assay plates were incubated at a 37 C/5% CO2 incubator for 5 hours, 23 nL of compounds dissolved in DMSO, positive and negative controls was transferred to the assay plate by a pintool work station. The plates were incubated at 37 C for 40 hours. The fluorescence intensity were measured at 0h, 8h, 16h, 24h, 32h and 40h time points using ViewLux plate reader during compound treatment.
% is set by controls: 0 for no effect and ±100 for the full control effect.

SMILES	cytotoxicity
CCOC(=O)CS	-1.46% (inactive)
CCCCNCCCC	-5.46% (inactive)
CC1=C(CC(=O)O)c2cc(F)ccc2/C1=C\c1ccc(S(C)(=O)=O)cc1	2.24% [at 35.3 µM] (inactive)
CC(C)(CO)[C@@H](O)C(=O)NCCC(=O)O	-0.831% (inactive)
C=CCCC=C	8.49% (inactive)
O=C1CCCCCCCCCCC(=O)OCCO1	0.205% (inactive)
CCOC(=O)COc1ccc2c(c1)CC(NCC(O)c1cccc(Cl)c1)CC2 (stereo not given)	1.8% (inactive)
CCOc1ccc2nc(N)sc2c1	-1.59% (inactive)
CCCCCCCCCCCCCCCCOP(=O)([O-])OCC[N+](C)(C)C	-1.9% [at 35.3 µM] (inactive)
O=Cc1ccc(F)c(Br)c1	10.6% (inactive)
O=C1N(c2ccccc2)c2ccccc2C1(Cc1ccncc1)Cc1ccncc1	-6.24% [at 35.3 µM] (inactive)
CCCCC1CCC(=O)O1 (stereo not given)	-0.937% (inactive)
C1CCOC1	0.225% (inactive)
CCNCCO	-6.96% (inactive)
Cn1cnc2c(F)c(Nc3ccc(Br)cc3Cl)c(C(=O)NOCCO)cc21	-0.112% [at 35.3 µM] (inactive)
CC(C)=CCCC(C)CCOC=O (stereo not given)	2.15% (inactive)
CC1(C)S[C@@H]2[C@H](NC(=O)C(C(=O)O)c3ccccc3)C(=O)N2[C@H]1C(=O)O (stereo not given in full)	3.15% [at 35.3 µM] (inactive)
CCOC(=O)[C@H](CCc1ccccc1)N[C@@H](C)C(=O)N1Cc2cc(OC)c(OC)cc2C[C@H]1C(=O)O	4.04% [at 35.3 µM] (inactive)
CCCCNc1cc(C(=O)O)cc(S(N)(=O)=O)c1Oc1ccccc1	-2.35% [at 35.3 µM] (inactive)
CC1(C)C(=O)N(Cl)C(=O)N1Br	2.81% (inactive)

SMILES	cytotoxicity
CN1CCC[C@@H]1Cc1c[nH]c2ccc(CCS(=O)(=O)c3ccccc3)cc12	1.62% [at 35.3 µM] (inactive)
NS(=O)(=O)c1cc(-c2nn[nH]n2)c(NCc2cccs2)cc1Cl	-0.124% [at 35.3 µM] (inactive)
CO[C@@]1(NC(=O)CSCC#N)C(=O)N2C(C(=O)O)=C(CSc3nnnn3C)CS[C@@H]21	-7.63% [at 35.3 µM] (inactive)
NC/C=C/C(=O)O	-0.765% [at 35.3 µM] (inactive)
CCC1(C)NC(=O)NC1=O (stereo not given)	-3.19% (inactive)
O=c1[nH]cnc2c1ncn2[C@@H]1O[C@H](CO)[C@@H](O)[C@H]1O	-10.6% [at 35.3 µM] (inactive)
C[C@]12CCC(=O)C=C1CC[C@@H]1[C@@H]2CC[C@@]2(C)[C@H]1CC[C@]2(O)C(=O)CO	-9.56% [at 35.3 µM] (inactive)
NC(Cc1ccc(F)cc1)C(=O)O (stereo not given)	7.03% [at 6.97 µM] (inactive)
CC(C)CC(=O)OCc1ccccc1	1.98% (inactive)
C[C@@H](N)C(=O)O	-2.53% [at 35.3 µM] (inactive)
Cc1cc2c(s1)Nc1ccccc1N=C2N1CCN(C)CC1	-0.0283% [at 35.3 µM] (inactive)
CC(C)(C)c1ccc(OC(=O)c2ccccc2O)cc1	1.3% (inactive)
CN(C)CCOc1ccccc1Cc1ccccc1	-5.79% [at 35.3 µM] (inactive)
CCCCNC(=S)NCCCC	0.541% (inactive)
CCc1cc2cc(OC)c(OC)cc2c(Cc2ccccc2)n1	-2.68% [at 35.3 µM] (inactive)
CCCCCCOc1ccc(N)cc1	0.172% (inactive)
CCCCN1C[C@H](O)[C@@H](O)[C@H](O)[C@H]1CO	-0.917% [at 35.3 µM] (inactive)
COC(=O)/C=C(/C)N	0.263% [at 35.3 µM] (inactive)
O=C(O)C(=O)Cc1c[nH]c2ccccc12	-0.687% (inactive)
O=C1CCN(c2ccccc2)N1	2.89% (inactive)
